Laboratory results reported in PubChem BioAssay (Tox21).
Records with an inconclusive call do not appear. Where a call stands in place of a potency, no number is given. A number with no mark means an inactive call. Calls of active or inactive are those of the source. Calls come from the whole dose curve; as a rule, active = well fitted cell-killing curve with a large enough effect in the repeat runs; inconclusive = weak or mixed curves, or effect the other way; inactive = flat fitted curve, though single readings scatter.
Potency is the fitted concentration of half-maximal effect.

Experiment: Caspase-3/7 induction in HepG2 cells by small molecules, qHTS cell viability counter screen (AID 1346981); note: nearly all actives have a fitted effect of over 30% in size
Conditions: CellTiter-Fluor fluorescence, 17 h; series mostly up to 92.4 µM
Source text: U.S. Tox21 Program National Center for Advancing Translational Sciences [NCATS] NIH Chemical Genomics Center [NCGC] U.S. Environmental Protection Agency [EPA] National Institutes of Environmental Health Sciences [NIEHS] National Toxicology Program [NTP] U.S. Food and Drug Administration [FDA] Tox21 Assay Overview: Apoptosis is a process of programmed cell death and plays a central role in the development of multicellular organisms. It is a highly regulated process and induces cell death by activating caspases, which are the members of cysteine aspartic acid-specific protease (caspase) family. Caspases involved in apoptosis are classified by their mechanism of action as initiator caspases (caspase-2, -8, -9 and -10) and executioner caspases (caspase-3, -6, and -7). Inhibition of apoptosis results in number of cancers, autoimmune diseases, inflammatory diseases and viral infection. To identify small molecule compounds that induce apoptosis, a homogeneous, luminescent Caspase-Glo 3/7 assay was used. Wild type HepG2 cells were used to screen Tox21 libraries for identifying caspase-3/7 activity inducers. Also cytotoxicity of the compounds was tested in parallel by measuring the cell viability using CellTiter-Fluor assay system in the same wells.
Tox21 Assay Protocol Summary: HepG2 cells were dispensed at 2,000 per well in 5uL of culture medium into white solid bottom 1536-well plates (Corning Life Sciences, Corning, NY) using a Multidrop Combi (Thermo Scientific, Waltham, MA) dispenser. The assay plates were incubated at 37 C and 5% CO2 for 5hr, and then 23nL of compounds dissolved in DMSO and positive control were transferred using a Pintool station ([…], San Diego, CA). The assay plates were incubated at 37C and 5% CO2 for 17hr. For cytotoxicity read, after 16hr incubation at 37C, 1uL CellTiter-Fluor reagent (Promega Corporation, Madison, WI) was added to each well of the assay plates using Flying Reagent Dispenser (FRD, Aurora Discovery, San Diego, CA). After 1hr incubation at 37C and 5% CO2, the fluorescence signal was quantified using a ViewLux plate reader (PerkinElmer, Shelton, CT).
With `Cn1cc(C2=C(c3cn(C4CCN(Cc5ccccn5)CC4)c4ccccc34)C(=O)NC2=O)c2ccccc21` the Potency was 10.6 µM (active). In the case of `CC1(C)[C@H](C(=O)O[C@H](C#N)c2cccc(Oc3ccccc3)c2)[C@@H]1/C=C(\Cl)C(F)(F)F`, the Potency is reported as “inactive”. In the case of `Clc1ccc(C(Cl)(Cl)Cl)c(Cl)c1`, the Potency is reported as “inactive”. With `CCc1ccccc1C` the Potency was “inactive”. In the case of `O=C/C(Cl)=C(/Cl)C(=O)O`, the Potency is reported as “inactive”. In the case of `Cc1ccc(OP(=O)(Oc2ccccc2)Oc2ccccc2)cc1`, the Potency is reported as “inactive”. For `CCCCCCCCCBr`, the Potency was “inactive”. For `COc1ccc(OC)c(C=O)c1`, the Potency was “inactive”. For `O=c1[nH]c2ccccc2n1C1CCN(CCCC(c2ccc(F)cc2)c2ccc(F)cc2)CC1`, the Potency was 54.5 µM (active). For `Brc1c(Br)c(Br)c(Oc2c(Br)c(Br)c(Br)c(Br)c2Br)c(Br)c1Br`, the activity change, negative = cytotoxicity was 0.358% [at 19 µM]. With `N#CC(Cl)Cl` the Potency was “inactive”. For `CCCCCCCCCCBr`, the Potency was “inactive”. With `ClC1=C(Cl)[C@]2(Cl)[C@@H]3[C@@H](Cl)[C@@H](Cl)C[C@@H]3[C@@]1(Cl)C2(Cl)Cl` the Potency was “inactive”. For `C=CC(=O)OCC(COC(=O)C=C)(COC(=O)C=C)COC(=O)C=C`, the Potency was 15.4 µM (active). In the case of `Oc1ccc(I)cc1`, the Potency is reported as “inactive”. For `CC(C)CBr`, the Potency was “inactive”. For `CCOC(=O)c1ccccc1S(=O)(=O)NC(=O)Nc1nc(Cl)cc(OC)n1`, the Potency was “inactive”. For `BrCBr`, the Potency was “inactive”. For `CCSC(C)CC1CC(=O)C(/C(CC)=N/OC/C=C/Cl)=C(O)C1` (stereo not given), the Potency was “inactive”. With `O=C(Nc1ccc2[nH]ccc2c1)c1cc2cc(F)ccc2n1Cc1cccc(F)c1` the Potency was 61.1 µM (active). With `COc1ccc(N)cc1N` the Potency was 56.2 µM (active). For `CCOC(=O)CC(=O)CCl`, the Potency was “inactive”. In the case of `CCN(CC)C(=S)[S-].CCN(CC)C(=S)[S-].[Zn+2]`, the Potency is reported as 27.1 µM (active). In the case of `Cc1cc(C)c(C2=C(OC(=O)CC(C)(C)C)C3(CCCC3)OC2=O)c(C)c1`, the Potency is reported as “inactive”. For `c1ccc2c(c1)[nH]c1cnccc12`, the Potency was “inactive”. In the case of `CC(=[OH+])/C=C(/C)[O-].CC(=[OH+])/C=C(\C)[O-].CC(=[OH+])/C=C(\C)[O-].[Al]`, the Potency is reported as “inactive”. With `C[C@@H]1O[C@@H](O[C@H]2C[C@@H](O)[C@]3(CO)[C@H]4[C@H](O)C[C@]5(C)[C@@H](C6=CC(=O)OC6)CC[C@]5(O)[C@@H]4CC[C@]3(O)C2)[C@H](O)[C@H](O)[C@H]1O` the Potency was “inactive”. In the case of `CCCCCCCCCCCCCCCC[N+](C)(C)C`, the Potency is reported as 68.6 µM (active). With `CC(C)CC(C)N` (stereo not given) the Potency was “inactive”. With `Clc1ccc(-c2ccc(Cl)c(Cl)c2Cl)c(Cl)c1Cl` the Potency was “inactive”. With `N#CCCO` the Potency was “inactive”. For `CCOP(=S)(OCC)OC(Cl)C(Cl)(Cl)Cl` (stereo not given), the Potency was “inactive”. In the case of `O=c1oc2ccccc2c(O)c1Cc1c(O)c2ccccc2oc1=O`, the Potency is reported as “inactive”. With `C[C@@H](Oc1ccc(Cl)cc1Cl)C(=O)O` the Potency was “inactive”. With `S=C=Nc1cccc2ccccc12` the Potency was 60.5 µM (active). With `Fc1cccc(Cl)c1CCl` the Potency was “inactive”. For `CN(CCCC(O)c1cccnc1)N=O` (stereo not given), the Potency was “inactive”. In the case of `ClC(Cl)=C(Cl)Cl`, the Potency is reported as “inactive”. In the case of `O=C1C=CC(=O)c2ccccc21`, the Potency is reported as 61.1 µM (active). With `CC(=O)C(Cl)(Cl)Cl` the Potency was 18.7 µM (active).
